Consider nine molecules from PubChem BioAssay (NCI).

Each structure is given as a SMILES string. Compounds without any hit were thinned out: in the full panel of roughly 83,000, 20% have a hit.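 Values shown are percent growth following 48 h exposure of cells in 96-well plates to a single concentration of compound; below 10 was considered active.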 Values without a mark were called inactive. The source made the active and inactive calls.

Test systems include NCI-H23 lung; NCI-H226 lung; NCI-H322M lung; HOP-62 NSCLC; NCI-H460 lung; HOP-92 NSCLC; NCI-H522 lung; A549/ATCC NSCLC; 786-0 renal; DU-145 prostate; MALME-3M melanoma; MDA-MB-231 breast; RXF 393 renal; SF-268 CNS; SF-295 CNS; SF-539 CNS; UACC-257 melanoma; M14 melanoma; COLO 205 colon; K-562 leukemia.
What all share (test): NCI-60 one-dose screen, 48 h (100 = growth as untreated, 0 = no growth, -100 = all killed)
Conditions in all cases: 10 µM unless noted

As for `Cc1cn(C2CCCCC2)c(=O)[nH]c1=O`, the growth in the assay on NCI-H23 lung is 115%; with NCI-H226 lung, 101%; in the assay with NCI-H322M lung it was 129%; with HOP-62 NSCLC it was 109%; in the assay with NCI-H460 lung, 117%; in the assay on HOP-92 NSCLC it was 97.4%. For the same molecule, the growth in the assay on NCI-H522 lung is 97.8%; in the assay with A549/ATCC NSCLC, 101%; in the assay with 786-0 renal it was 107%; in the assay with DU-145 prostate it was 163%; with MALME-3M melanoma, 120%; with MDA-MB-231 breast, 103%. In addition, the growth is 113% with RXF 393 renal; 108% with SF-268 CNS; 111% in the assay with SF-295 CNS; 109% in the assay with SF-539 CNS; 102% with UACC-257 melanoma; 106% with M14 melanoma.

`N#Cc1cnn2c(-c3ccc(Cl)cc3)nc(NCCc3ccccc3)nc12`: the growth is 85.2% with NCI-H23 lung; 105% in the assay on NCI-H226 lung; 83.5% in the assay with NCI-H322M lung; 84.9% in the assay on HOP-62 NSCLC; 99% in the assay with NCI-H460 lung; 92.6% with HOP-92 NSCLC. The growth in the assay with NCI-H522 lung was 74.4%; in the assay with A549/ATCC NSCLC, 93.3%; in the assay on 786-0 renal it was 92.5%; in the assay with DU-145 prostate, 99.5%; in the assay on MALME-3M melanoma, 111%; in the assay with MDA-MB-231 breast, 87.5%. The growth is 116% in the assay with RXF 393 renal; 92.2% with SF-268 CNS; 99.2% with SF-295 CNS; 98% in the assay with SF-539 CNS; 99.9% with UACC-257 melanoma; 95% in the assay with M14 melanoma.

As to `Cc1c(Cl)cccc1NS(=O)(=O)c1ccccc1`, the growth is 113% in the assay on NCI-H23 lung; 93.1% in the assay with NCI-H226 lung; 110% in the assay with NCI-H322M lung; 112% with HOP-62 NSCLC; 112% in the assay with NCI-H460 lung; 89.2% with HOP-92 NSCLC. Also, the growth with NCI-H522 lung is 98.4%; in the assay with A549/ATCC NSCLC, 104%; in the assay on 786-0 renal, 106%; with DU-145 prostate, 143%; in the assay on MALME-3M melanoma, 124%; in the assay with MDA-MB-231 breast it was 102%. The growth with RXF 393 renal is 95.3%; in the assay with SF-268 CNS, 104%; with SF-295 CNS, 95.2%; with SF-539 CNS, 102%; in the assay on UACC-257 melanoma, 95.1%; with M14 melanoma, 105%.

For `CCOC(=O)N1CCc2c(sc3c2C(=O)N[C@H](c2ccc(OC)cc2)N3)C1`, the growth was 103% with NCI-H23 lung; 94.7% with NCI-H226 lung; 105% with NCI-H322M lung; 68.4% with HOP-62 NSCLC; 104% with NCI-H460 lung; 92.6% in the assay on HOP-92 NSCLC. The growth in the assay with NCI-H522 lung is 76%; in the assay on A549/ATCC NSCLC, 85.4%; in the assay on 786-0 renal it was 97.8%; in the assay on DU-145 prostate, 113%; with MALME-3M melanoma it was 96.7%; in the assay with MDA-MB-231 breast it was 104%. In addition, the growth in the assay on RXF 393 renal is 113%; in the assay with SF-268 CNS it was 101%; with SF-295 CNS, 97%; in the assay on SF-539 CNS, 100%; with UACC-257 melanoma it was 86.6%; in the assay on M14 melanoma, 94.7%.

`O=C(C[C@@]1(O)C(=O)Nc2c(Cl)ccc(Cl)c21)c1ccc(C2CC2)cc1`: the growth was 37.5% in the assay with NCI-H23 lung; 46.4% in the assay on NCI-H226 lung; 53.1% in the assay with NCI-H322M lung; 34.2% in the assay with HOP-62 NSCLC; 6.3% (active) in the assay with NCI-H460 lung; 75.5% in the assay with HOP-92 NSCLC. Moreover, the growth with NCI-H522 lung is 19.4%; in the assay with A549/ATCC NSCLC, 38.1%; with COLO 205 colon, 1.09% (active); with DU-145 prostate, 16.5%; with K-562 leukemia, 7.6% (active); with MALME-3M melanoma it was 41.9%. The growth is 45% in the assay with MDA-MB-231 breast; -10% (active) in the assay on RXF 393 renal; 54.8% with SF-268 CNS; -9.37% (active) in the assay with SF-295 CNS; -27.7% (active) in the assay with SF-539 CNS; 73% in the assay with UACC-257 melanoma.

Turning to `COC(=O)Nc1nc2ccc(C(=O)C3CC3)cc2[nH]1`, the growth in the assay on NCI-H23 lung was 33.8%; in the assay on NCI-H226 lung, 149%; in the assay with NCI-H322M lung it was 50.9%; with HOP-62 NSCLC it was 38.1%; in the assay with NCI-H460 lung, 2.65% (active); with HOP-92 NSCLC, 53.5%. In addition, the growth was -37.6% (active) with NCI-H522 lung; 29.2% with 786-0 renal; -34.1% (active) in the assay with COLO 205 colon; 1.8% (active) in the assay on DU-145 prostate; -15.1% (active) in the assay on K-562 leukemia; 63.2% in the assay on MALME-3M melanoma. For the same molecule, the growth was 22.8% in the assay on MDA-MB-231 breast; 4.26% (active) in the assay with RXF 393 renal; 29.7% with SF-268 CNS; -38.5% (active) with SF-295 CNS; -27.5% (active) in the assay with SF-539 CNS; 27.5% with UACC-257 melanoma. Also, in the assay on M14 melanoma, the growth is 7.18% (active).

For the molecule `Cc1cc2c(F)c(Oc3ncnc(Nc4ccc(N5C[C@@H](C)N[C@@H](C)C5)cc4)c3C#N)cc(F)c2[nH]1`, the growth in the assay with NCI-H23 lung is 75%; in the assay with NCI-H226 lung, 74.1%; with NCI-H322M lung, 47.9%; with HOP-62 NSCLC it was 75.8%; in the assay with NCI-H460 lung, 6.38% (active); in the assay on HOP-92 NSCLC, 89.1%. The growth in the assay with NCI-H522 lung was -21.8% (active); with A549/ATCC NSCLC it was 13.7%; in the assay with COLO 205 colon it was -56.5% (active); in the assay with DU-145 prostate, 38.9%; in the assay with K-562 leukemia, -40.4% (active); in the assay on MALME-3M melanoma it was 75%. For the same molecule, the growth is -0.722% (active) in the assay with MDA-MB-231 breast; -25.7% (active) with RXF 393 renal; 29.3% with SF-268 CNS; 17.4% in the assay with SF-295 CNS; -78.7% (active) in the assay on SF-539 CNS; 65.9% in the assay with UACC-257 melanoma.

Regarding `CN(CCC(=O)/C(=C\c1ccccc1)c1ccc(Cl)cc1)Cc1ccccc1`, the growth was 29.2% in the assay with NCI-H23 lung; 65.6% in the assay on NCI-H226 lung; 71.2% in the assay on NCI-H322M lung; 47.6% in the assay with HOP-62 NSCLC; 42.2% in the assay with NCI-H460 lung; 82.9% with HOP-92 NSCLC. In addition, the growth in the assay with NCI-H522 lung is -45.9% (active); with A549/ATCC NSCLC it was 85.9%; in the assay on 786-0 renal, -64.5% (active); with K-562 leukemia, 22.7%; in the assay on MALME-3M melanoma, 18%; with MDA-MB-231 breast, 13%. The growth in the assay on RXF 393 renal is -29.3% (active); in the assay on SF-268 CNS, 5.31% (active); in the assay with SF-295 CNS it was 25.7%; in the assay on SF-539 CNS, -8.26% (active); with UACC-257 melanoma it was 53.5%; in the assay on M14 melanoma it was 37.9%.

For `C[C@@H]1C(=O)N(C[C@H](Cc2ccccc2)NC(=O)OCc2ccccc2)[C@]1(Cc1ccccc1)C(=O)OC(C)(C)C`, the growth with NCI-H23 lung was 71.8%; with NCI-H226 lung it was 62.2%; in the assay on NCI-H322M lung it was 86.7%; in the assay with HOP-62 NSCLC, 80.2%; in the assay with NCI-H460 lung, 66.6%; in the assay on HOP-92 NSCLC, 54.5%. Besides, the growth in the assay on NCI-H522 lung was 45%; with A549/ATCC NSCLC, 47.2%; with COLO 205 colon it was 62%; in the assay on DU-145 prostate it was 87.1%; in the assay on K-562 leukemia, 40.5%; with MALME-3M melanoma, 79.5%. In addition, the growth is 66.4% with MDA-MB-231 breast; 71.2% in the assay on RXF 393 renal; 65.7% in the assay with SF-268 CNS; 69.6% in the assay with SF-295 CNS; 87.1% in the assay on SF-539 CNS; 66.1% with UACC-257 melanoma.
